Screens deposited in PubChem BioAssay by several laboratories.
APP transl inh = inhibitors of APP translation via 5'UTR reporter, primary screen, APP 5'UTR luciferase, SH-SY5Y cells. inhibition, % at 2 µM. SH-SY5Y APP 5'UTR-luciferase reporter, luminescence. AID 1285, 2008. 0.82% of 190,000 active;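 active = inhibition above a set limit, derived from the sample mean plus 3 SD, cut at about 45% in these data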
BaF3 tox = parental Ba/F3 cell viability inhibition, counter-screen for JAK2V617F inhibitor project, murine pro-B, CellTiter-Glo luminescence | AID 1486, 2009 | inhibition, % at 5.6 µM | 1.1% of 220,000 active | CellTiter-Glo ATP luminescence;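 active = inhibition above a per-campaign cutoff, the mean inhibition of all tested compounds plus 3 SD, cut at about 27% in these data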;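 also: 0% = DMSO wells and 100% = JAK Inhibitor I control wells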
Ba/F3 V617F tox = reduced viability of JAK2V617F-dependent Ba/F3 cells, primary screen, JAK2V617F inhibitor project, cell-based, Ba/F3 EpoR-JAK2V617F, luminescence. ATP luminescence. inhibition, % at 5.6 µM. 1.1% of 220,000 active. AID 1446, 2008;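 active = inhibition above the campaign mean plus 3 SD over all tested compounds, cut at about 24% in these data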;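 also: cytokine-independent growth of Ba/F3 cells driven by EpoR plus mutant JAK2; 0% = DMSO-treated cells and 100% = JAK inhibitor I control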
KLF5 inh = KLF5 expression inhibitors, primary screen, DLD-1 cells, luminescence; DLD-1 KLF5 promoter-luciferase reporter; inhibition, % at 5 µM; 0.23% of 290,000 active;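 active = inhibition above a per-plate limit of that plate's mean compound inhibition plus 3 SD, cut at about 60% in these data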;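 also: 0% = DMSO wells and 100% = LY294002 at 200 µM; higher means less KLF5 promoter-driven luciferase light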
IEC-6 tox = cytotoxicity in IEC-6 intestinal epithelial cells, primary screen, cytotoxicity control for KLF5 inhibitor project, cell-based, luminescence | IEC-6 cytotoxicity, luminescence viability | inhibition, % at 5 µM | 0.78% of 290,000 active | AID 1825, 2009; in the data active = inhibition above about 22%;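 also: 0% = plate median of test compound wells and 100% = cytotoxic reference compound wells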
* marks the source's active call; other numbers are inactive results; . = no result shown. A selection: hits, their analogues and other compounds. The true share with any hit is near 1.8%.

SMILES	APP transl inh	BaF3 tox	Ba/F3 V617F tox	KLF5 inh	IEC-6 tox
CN1CCN(CC(=O)N2c3ccccc3C(C)(c3ccccc3)CC2(C)C)CC1 (stereo not drawn)	-11	3	30*	2	4
Cc1nn(C)c(C)c1CN(C)S(=O)(=O)c1ccc2ccccc2c1	47*	46*	46*	-23	14
CC1(C)C2CCC1(C)C(OCCNCCOC(=O)Nc1ccccc1)C2 (stereo not drawn)	.	-2	-1	-11	2
O=C1NC(c2ccccc2OC(F)F)Oc2ccccc21 (stereo not drawn)	-15	0	-1	-28	-4
COc1cccc(/C=N/NC(=O)NC2CCCCC2)c1O	.	-1	5	-51	3
COC(=O)c1c(C)n(-c2ccc(C)cc2)c2ccc(O)cc12	1	11	6	-12	1
CSCc1cc(N2CCOCC2)nc(SCc2ccc(Cl)c(Cl)c2)n1	-18	2	0	8	-4
CC(=O)c1ccc(N2CCN(C(=S)Nc3ccc(Oc4ccccc4)cc3)CC2)cc1	-4	1	1	22	4
CCn1cc(CN2CCC(n3nccc3NC(=O)CCOc3ccccc3)CC2)c(C)n1	.	.	.	-27	2
COc1cc(NC(=O)c2cc(C)no2)c(OC)cc1Cl	.	.	.	-31	-5
On1onc2c3cc(-c4ccccc4)nc3ccc21	61*	97*	100*	-3	3
O=[N+]([O-])c1ccc2nc(/C=C/c3ccc(Cl)cc3)[nH]c2c1	-136	4	3	-73	7
COc1ccc(C(=O)/C=C/C(=O)N(CC(=O)NC2CCCCC2)Cc2cccs2)c(O)c1	77*	4	5	15	2
CCS(=O)(=O)c1ccc(N=Nc2ccc(O)c3ncccc23)c(OC)c1	63*	8	0	-13	-9
CCC(C)N1CC(O)=C(c2nc3ccccc3[nH]2)C1=N (stereo not drawn)	-35	90*	-1	-35	5
C/C=C(\C)CN1CCC(Oc2ccc(C(=O)NCc3ccccn3)cc2)CC1	.	.	.	-12	-1
O=C(COc1ccc(Br)cc1)N1CCN(S(=O)(=O)/C=C/c2ccccc2)CC1	69*	9	2	-29	-3
Cc1ccc(-n2ncc3c(SCc4ccccn4)ncnc32)c(C)c1	-2	35*	12	30	1
CC1=CC(C)C2(COC(c3ccc[n+](C)c3)OC2)C(C)C1 (stereo not drawn)	-2	72*	65*	-17	3
COc1ccc(C(=O)c2sc3nc(C)cc(-c4cccs4)c3c2N)cc1OC	-23	1	-1	1	6
O=C(NCc1ccccn1)c1cc(-c2ccc(-c3ccccc3)cc2)nc2ccccc12	-107	36*	34*	-75	14
CCC(C)(C)NC(=O)C(c1ccc(OC)cc1)N(C(=O)CCC(=O)Nc1cc(C)on1)c1ccccc1F (stereo not drawn)	.	.	.	16	6
CC1=NN(c2ccccc2)C(=O)/C1=C\c1cc(C)n(-c2ccccc2)c1C	-50	1	1	-43	25*
Cc1cc(C)c(S(=O)(=O)/N=C2/C=C(Sc3ncn[nH]3)C(=O)c3ccccc32)cc1C	89*	7	41*	-1	14
O=C1C=CC(=O)C(C2=C3C(=O)N(CCc4ccccc4)CC(=O)N3CCC2)=C1	65*	-1	-5	4	-1
SMILES	APP transl inh	BaF3 tox	Ba/F3 V617F tox	KLF5 inh	IEC-6 tox
O=C(N/N=C/c1sc2ccccc2c1O)c1cccc2ccccc12	48*	6	-4	-10	7
COc1cc(/C=C2/CC/C(=C/c3ccc(O)c(OC)c3)C2=O)ccc1O	.	0	-4	-13	-2
COC(=O)CSC1=C(C#N)C(c2ccc(F)cc2)CC(=O)N1 (stereo not drawn)	-28	43*	2	3	5
O=C(Nc1ccc2c(c1)nc1n2CCN(C2CCCCC2)C1)NC1CCCCC1	-8	30*	7	-22	1
COc1cc(/C=C2\SC(=S)N(CCC(=O)NC3CCCC3)C2=O)cc(OC)c1OC	.	.	.	-20	4
COc1ccc2c(c1)[nH]c1c(N3CCN(Cc4ccc5c(c4)OCO5)CC3)ncnc12	3	37*	40*	-27	14
Cc1cc(C(=O)CSc2nc3ccccc3c(=O)n2C)c(C)n1CC1CCCO1 (stereo not drawn)	17	69*	59*	19	9
CC(C)C(NC(=O)C(Cc1ccccc1)NC(=O)OCc1ccccc1)C(=O)O (stereo not drawn)	-8	0	2	-29	5
CCC(=O)Nc1ccc(C(=O)N/N=C/c2cc(Br)c(OC)cc2OC)cc1	-6	0	-3	-35	-4
CCc1ccc(-n2c(C)cc(/C=N/NC(=O)OC)c2C)cc1	-2	8	3	-11	-2
COc1ccc(-n2c(-c3ccc(Br)cc3)c[n+]3c2CCC3)cc1	7	66*	81*	-1	-1
Cc1ccc(OCC(=O)N2N=C(c3ccncc3)CC2(O)C(F)(F)F)cc1C (stereo not drawn)	.	-1	0	-8	-1
Cc1cccc(CC(=O)N2CCN(C(=O)c3ccco3)CC2)c1	.	.	.	-48	-1
O=C(O)C1CC=CCC1C(=O)Nc1ccc(N2CCN(Cc3ccccc3)CC2)cc1 (stereo not drawn)	-5	7	3	-6	0
COc1ccc(C(=O)Oc2c(CN3CCOCC3)cc(Cl)c3cccnc23)cc1	38	4	4	9	14
O=C(CN1CCN(c2ncccn2)CC1)N1CCCc2c1c(=O)oc1ccc(O)cc21	72*	-2	-4	-32	-3
Cn1cc(CN2C[C@H]3CC[C@H]2C3)c(-c2ccccc2F)n1	9	31*	55*	-1	10
Cc1cc(C(=O)CSc2nc(N)cc(=O)[nH]2)c(C)n1-c1ccc(OC(F)F)cc1	5	52*	40*	-13	-2
N=c1ccn(CC(=O)c2ccc(-c3ccccc3)cc2)cc1	8	75*	98*	-3	4
CC[N+](CC)(CC#Cc1ccccc1)CC#Cc1ccccc1	.	67*	89*	-19	3
Cc1ccnc(NC(=O)c2ccc([N+](=O)[O-])o2)c1	13	-2	-1	-80	6
CC1=CC(C)C(C[N+]2(C)CCCCC2)C(C)C1 (stereo not drawn)	18	61*	39*	-8	-5
CC(=O)c1ccc(N2CCN(C(=S)Nc3cccc(F)c3)CC2)cc1	-8	30*	41*	-16	-3
C=CCC1(NC(C)c2ccccc2)CCCCC1 (stereo not drawn)	7	2	-4	6	-1
Cn1c(-c2ccccc2[N+](=O)[O-])[n+](C)c2ccccc21	.	58*	57*	-32	-2
N=c1c2c(n(Cc3ccc(Br)cc3)c3c1CCC3)CCCC2	-3	75*	100*	42	18
